Assay results reported in the supplement of paper PMC3545927.
The list shows a part of the results. The hit rate among all sequences tested is not known here.

B1: HC2410 (peptide)
chain: CAEVPCHRPVAGNASASA
B2: FS-3096 (peptide)
chain: CARSSRSGSSAGNASASA
B3: HC385 (peptide)
chain: CASSGCPERLAGNASASA
B4: FS-146 (peptide)
chain: CASSGRSFRSAGNASASA
B5: FS-1395 (peptide)
chain: CARESRPRRQAGNASASA
B6: FS-887 (peptide)
chain: CAVDSRPRRSAGNASASA
B7: FS-1133 (peptide)
chain: CAKPQRPRRPAGNASASA
B8: FS-1163 (peptide)
chain: CARSSRPRRSAGNASASA
B9: FS-507 (peptide)
chain: CASSGRPRRSAGNASASA
B10: HC828 (peptide)
chain: CAQAETAGARAGNASASA
B11: HC655 (peptide)
chain: CADTAACGDIAGNASASA
B12: HC394 (peptide)
chain: CAQGWGPISYAGNASASA
B13: HC1345 (peptide)
chain: CASEPAPSGCAGNASASA
B14: HC80 (peptide)
chain: CATTPCPGSWAGNASASA
B15: HC1967 (peptide)
chain: CAEFTTPCSGAGNASASA
B16: HC1935 (peptide)
chain: CATTPCSGSHAGNASASA
B17: HC1606 (peptide)
chain: CAAFSLHSYSAGNASASA
B18: HC1842 (peptide)
chain: CAQTPCSGSWAGNASASA
B19: FS-1516 (peptide)
chain: CACQQRFKRKAGNASASA
B20: FS-3126 (peptide)
chain: CARVSRLAGRAGNASASA
B21: FS-2102 (peptide)
chain: CARVLRSDGKAGNASASA
B22: FS-1109 (peptide)
chain: CAAAFRFKRKAGNASASA
B23: FS-293 (peptide)
chain: CARVSRSVRKAGNASASA
B24: FS-2921 (peptide)
chain: CARFGRFWKKAGNASASA
B25: HC428 (peptide)
chain: CADVFVLNNTAGNASASA
B26: HC2167 (peptide)
chain: CAEFVTSTWVAGNASASA
B27: HC2513 (peptide)
chain: CASTRCSAHLAGNASASA
B28: CS8 (peptide)
chain: CAADVVDGAGAGNASASA

Molecular target: furin, P09958
Sequence (P09958 whole entry): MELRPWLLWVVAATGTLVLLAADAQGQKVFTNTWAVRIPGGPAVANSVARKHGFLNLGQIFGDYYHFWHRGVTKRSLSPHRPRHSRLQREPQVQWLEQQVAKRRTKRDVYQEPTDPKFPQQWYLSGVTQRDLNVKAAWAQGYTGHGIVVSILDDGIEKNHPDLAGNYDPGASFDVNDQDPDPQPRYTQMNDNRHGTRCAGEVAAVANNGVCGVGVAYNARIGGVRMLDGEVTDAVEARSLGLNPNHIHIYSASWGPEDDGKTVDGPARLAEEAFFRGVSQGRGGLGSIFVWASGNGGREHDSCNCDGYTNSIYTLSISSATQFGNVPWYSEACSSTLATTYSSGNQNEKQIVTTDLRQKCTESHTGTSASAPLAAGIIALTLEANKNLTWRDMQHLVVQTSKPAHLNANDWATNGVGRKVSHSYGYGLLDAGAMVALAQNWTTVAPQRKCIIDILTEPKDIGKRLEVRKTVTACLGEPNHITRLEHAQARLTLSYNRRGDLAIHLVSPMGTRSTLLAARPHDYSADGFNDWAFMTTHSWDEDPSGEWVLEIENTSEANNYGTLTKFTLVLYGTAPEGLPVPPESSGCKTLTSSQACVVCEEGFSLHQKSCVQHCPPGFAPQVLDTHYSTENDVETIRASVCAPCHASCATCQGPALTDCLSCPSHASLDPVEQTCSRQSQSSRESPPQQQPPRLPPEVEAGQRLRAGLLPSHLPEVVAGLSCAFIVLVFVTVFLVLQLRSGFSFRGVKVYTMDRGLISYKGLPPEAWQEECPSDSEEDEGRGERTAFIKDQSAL
Experiment: furin cleavage Z-score vs untreated control; higher = more cleavage, active = 3.5 or more, inactive = 1 or less, 8 variable residues between constant flanks
Procedure, shortened: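 Reactions of 0.01 ml ran for 7.5, 15 or 30 min in 50 mM HEPES pH 7.5 with CaCl2 and NaCl, at 1:10 enzyme:substrate. In them, purified furin acted on bead-held 8-mer peptides fused to a cDNA oligonucleotide. The cleavage Z-score was obtained by lowess-adjusting log sequencing counts of released DNA against furin-free reactions and scaling by median absolute deviation.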

Sequence | furin cleavage Z-score (7.5 min) | furin cleavage Z-score (15 min) | furin cleavage Z-score (30 min)
B1 | 0.723 (inactive) | -0.406 (inactive) | -0.356 (inactive)
B2 | -0.25 (inactive) | -0.36 (inactive) | -1.33 (inactive)
B3 | -0.122 (inactive) | -0.598 (inactive) | 0.353 (inactive)
B4 | 0.572 (inactive) | 0.748 (inactive) | 1.78
B5 | 8.96 (active) | 9.39 (active) | 6.91 (active)
B6 | 9.24 (active) | 9.17 (active) | 9.61 (active)
B7 | -0.333 (inactive) | 0.223 (inactive) | 1.52
B8 | 10.4 (active) | 11 (active) | 6.76 (active)
B9 | 10.4 (active) | 9.27 (active) | 7.66 (active)
B10 | -0.329 (inactive) | 0.716 (inactive) | -1.08 (inactive)
B11 | 0.349 (inactive) | -0.867 (inactive) | 1
B12 | 1.47 | 0.693 (inactive) | 0.999 (inactive)
B13 | -2.17 (inactive) | 0.166 (inactive) | -1.95 (inactive)
B14 | 0.174 (inactive) | -1.3 (inactive) | -1.39 (inactive)
B15 | -0.433 (inactive) | -0.681 (inactive) | -0.377 (inactive)
B16 | -1.54 (inactive) | -0.464 (inactive) | -0.211 (inactive)
B17 | 0.00727 (inactive) | -0.749 (inactive) | -0.113 (inactive)
B18 | -1.2 (inactive) | -0.187 (inactive) | -0.763 (inactive)
B19 | 9.6 (active) | 8.5 (active) | 7.56 (active)
B20 | -0.719 (inactive) | -0.0593 (inactive) | -1.13 (inactive)
B21 | 1.54 | -0.134 (inactive) | 1.59
B22 | 9.75 (active) | 11.5 (active) | 9.51 (active)
B23 | 2.18 | 4.8 (active) | 5.93 (active)
B24 | -0.769 (inactive) | 0.759 (inactive) | -0.706 (inactive)
B25 | 0.596 (inactive) | 0.292 (inactive) | 1.32
B26 | 0.46 (inactive) | -0.556 (inactive) | 1.32
B27 | -0.269 (inactive) | 0.477 (inactive) | 0.507 (inactive)
B28 | 0.136 (inactive) | 0.768 (inactive) | -0.146 (inactive)
